The source of these data is PubChem BioAssay (NCI).

“And” between values parts separate entries of the source, which are not always exact repeats. Equal values may be shown once. The panel holds about 83,000 compounds, 20% with a hit somewhere; the sample as a whole holds those more often.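 Testing used 96-well plates and a 48-hour single-concentration exposure. Example: -40 means 40% of the starting cells died.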 Unmarked numbers belong to inactive results. The source made the active and inactive calls. The calls were made as follows: active = growth percent below 10; inactive = the rest.

Common to all, as to test: NCI-60 one-dose screen, 48 h (100 = growth as untreated, 0 = no growth, -100 = all killed)
One test deals with T-47D breast. The note with it: 10 µM unless noted.
Another test deals with BT-549 breast. The settings on record: 10 µM unless noted.
The next test deals with MDA-MB-435 melanoma. The settings on record: 10 µM unless noted.
A further test concerns SW-620 colon. The note with it: 10 µM unless noted.
The next test relates to MCF7 breast.
In the next test the test system is HCT-116 colon. The note with it: 10 µM unless noted.
A further test relates to HCC-2998 colon. The note with it: 10 µM unless noted.
Another test deals with KM12 colon. The settings on record: 10 µM unless noted.

With `CCCCn1cnc2c(=O)[nH]cnc21`, the growth is 97.8% in the test on T-47D breast; 105% in the test on BT-549 breast; 100% in the test with MDA-MB-435 melanoma; 117% in the test on SW-620 colon; 98.2% in the test on MCF7 breast (10 µM unless noted); 107% with HCT-116 colon. Moreover, the growth with HCC-2998 colon is 117%; in the test with KM12 colon it was 132%.

`C=COC(=O)CCOCC(CC)CCCC` (stereo not drawn): the growth is 95.9% with T-47D breast; 93.6% in the test on BT-549 breast; 99.2% in the test on MDA-MB-435 melanoma; 105% in the test on SW-620 colon; 96.3% in the test on MCF7 breast (10 µM unless noted); 101% with HCT-116 colon. Also, the growth was 105% in the test with HCC-2998 colon and 99.9% in the test on KM12 colon.

In the case of `Cc1ccc(S(=O)(=O)Oc2ccc3sc4c(CO)ccc(NCCN(C)C)c4c(=O)c3c2)cc1`, the growth is -51.8% [100 µM] (active) with T-47D breast; -91.2% [100 µM] (active) with BT-549 breast; -98% [100 µM] (active) in the test with MDA-MB-435 melanoma; -88% [100 µM] (active) in the test on SW-620 colon; -76.1% [100 µM] (active) with MCF7 breast (10 µM unless noted); -75.9% [100 µM] (active) with HCT-116 colon. Besides, the values for the growth in the test with HCC-2998 colon and with KM12 colon were -88.2% [100 µM] (active) and -68.6% [100 µM] (active), respectively.

In the case of `CSCC[C@@H]1C(=O)N(C)[C@H](C(C)(C)C)N1C(=O)c1ccccc1`, the growth is 104% in the test on T-47D breast; 107% in the test with BT-549 breast; 106% with MDA-MB-435 melanoma; 102% in the test with SW-620 colon; 101% with MCF7 breast (10 µM unless noted); 101% with HCT-116 colon. For the same compound, the growth in the test with HCC-2998 colon is 105%; in the test on KM12 colon it was 101%.

For the compound `COc1ccc(C)cc1NC(=O)SC(C)C`, the growth was 89.7% [100 µM] in the test with T-47D breast; 101% [100 µM] with BT-549 breast; 101% [100 µM] in the test with MDA-MB-435 melanoma; 99.8% [100 µM] with SW-620 colon; 87% [100 µM] in the test with MCF7 breast (10 µM unless noted); 104% [100 µM] in the test with HCT-116 colon. The growth was 98.5% [100 µM] with HCC-2998 colon and 101% [100 µM] in the test with KM12 colon.

Take `C=CC(C)(C)n1cc(C2=C(O)C(=O)C(c3cn(C(C)(C)C=C)c4ccccc34)=C(O)C2=O)c2ccccc21`: the growth with T-47D breast is 85.9%; in the test with BT-549 breast, 96.3%; in the test with MDA-MB-435 melanoma, 103%; with SW-620 colon, 105%; with MCF7 breast (10 µM), 96.1%; with MCF7 breast (100 µM), -81.2% (active) and -91.7% (active). Also, the growth with HCT-116 colon was 97.4%; in the test with KM12 colon, 99.9%.

Take `O=S(=O)(O)c1cccnc1`: the growth is 106% with T-47D breast; 111% in the test with BT-549 breast; 102% with MDA-MB-435 melanoma; 98.9% in the test with SW-620 colon; 99.9% with MCF7 breast (10 µM unless noted); 126% in the test on HCT-116 colon. The results for the growth in the test on HCC-2998 colon and with KM12 colon were 153% and 101%, respectively.

As for `COc1ccc(-c2csc(NC(=O)Nc3nc(-c4ccc(OC)cc4)cs3)n2)cc1`, the growth is 56.5% in the test on T-47D breast; 79.9% in the test on BT-549 breast; 78.7% in the test with MDA-MB-435 melanoma; 98.1% in the test with SW-620 colon; 71.6% with MCF7 breast (10 µM unless noted); 64.2% with HCT-116 colon. The growth is 100% in the test with HCC-2998 colon and 64.6% in the test with KM12 colon.

`O=C1NC(=O)C(c2ccccc2)O1` (stereo not drawn): the growth in the test on T-47D breast was 83.8%; in the test with BT-549 breast, 99.6%; in the test with MDA-MB-435 melanoma, 104%; in the test on SW-620 colon it was 111%; with MCF7 breast (10 µM unless noted), 105%; with HCT-116 colon, 98.1%. Further, the figures for the growth in the test with HCC-2998 colon and with KM12 colon were 105% and 112%, respectively.

For `C=C1C(=O)C2CCN1CC2`, the growth in the test with T-47D breast was 98%; with BT-549 breast, 96.9%; with MDA-MB-435 melanoma, 93.7%; with SW-620 colon, 67.2%; with MCF7 breast (10 µM unless noted), 94.3%; in the test on HCT-116 colon, 56.4%. In addition, the growth is 106% with HCC-2998 colon and 102% in the test on KM12 colon.

In the case of `CCOC(=N)CC(=O)Nc1cccc(C)c1Cl`, the growth was 95% in the test on T-47D breast; 103% with BT-549 breast; 98.6% in the test on MDA-MB-435 melanoma; 94.9% with SW-620 colon; 89.5% in the test with MCF7 breast (10 µM unless noted); 96.3% in the test with HCT-116 colon. Further, the growth with HCC-2998 colon is 102%; in the test on KM12 colon, 96.7%.

For the compound `Nc1nc2nnc(-c3ccccc3)c(-c3ccccc3)n2n1`, the growth was 84.7% in the test on T-47D breast; 103% with BT-549 breast; 106% with MDA-MB-435 melanoma; 97.9% in the test with SW-620 colon; 98.7% in the test with MCF7 breast (10 µM unless noted); 102% in the test with HCT-116 colon. The values for the growth with HCC-2998 colon and in the test with KM12 colon were 93.1% and 132%, respectively.

With `Cc1ccc2[nH]c3ccccc3c2c1`, the growth is 93% in the test on T-47D breast; 102% in the test on BT-549 breast; 101% in the test with MDA-MB-435 melanoma; 101% in the test with SW-620 colon; 104% in the test with MCF7 breast (10 µM unless noted); 98.3% in the test with HCT-116 colon. The growth was 100% in the test on HCC-2998 colon and 101% in the test on KM12 colon.

For the compound `c1cc(CNCCNCc2ccncc2)ccn1`, the growth is 91.4% with T-47D breast; 117% with BT-549 breast; 112% in the test with MDA-MB-435 melanoma; 105% with SW-620 colon; 100% in the test on MCF7 breast (10 µM unless noted); 95.2% in the test with HCT-116 colon. Further, the results for the growth in the test with HCC-2998 colon and in the test with KM12 colon were 102% and 108%, respectively.

As for `Nc1cc(F)ccc1[N+](=O)[O-]`, the growth was 104% with T-47D breast; 103% in the test with BT-549 breast; 111% in the test with MDA-MB-435 melanoma; 104% with SW-620 colon; 97.6% in the test with MCF7 breast (10 µM unless noted); 97.9% with HCT-116 colon. Also, the growth in the test on HCC-2998 colon was 102%; in the test with KM12 colon, 104%.

With `Oc1cc(O)c2c(c1)O[C@H](c1ccc(O)c(O)c1)[C@@H](O)C2`, the growth in the test with T-47D breast was 104%; in the test on BT-549 breast, 100%; with MDA-MB-435 melanoma, 104%; in the test with SW-620 colon, 106%; with MCF7 breast (10 µM unless noted) it was 104%; in the test on HCT-116 colon, 109%. In the test with HCC-2998 colon, the growth is 108%.

On to `COC1OC(COC(C)=O)C(OC(C)=O)C(OC(C)=O)C1OC(C)=O` (stereo not drawn), for which the growth in the test on T-47D breast is 91.7%; in the test with BT-549 breast, 101%; in the test with MDA-MB-435 melanoma it was 105%; with SW-620 colon it was 109%; with MCF7 breast (10 µM unless noted) it was 93%; in the test with HCT-116 colon, 87.4%. Also, the growth in the test with HCC-2998 colon is 101%; with KM12 colon, 106%.

Take `NS(=O)(=O)c1cc(=O)[nH]c(=O)[nH]1`: the growth in the test on T-47D breast was 113%; in the test with BT-549 breast, 107%; in the test on MDA-MB-435 melanoma it was 105%; in the test on SW-620 colon it was 109%; in the test on MCF7 breast (10 µM unless noted) it was 101%; in the test with HCT-116 colon, 105%. Further, the growth with HCC-2998 colon is 121%; in the test with KM12 colon it was 104%.
